Hit rate of the full screen: of about 5,500 compounds, about 2,000 (36%) were called active. Another 18% or so got no clear call; they are omitted. Cut-off read from the data, not from the text of the source: active = normalized growth mostly below about 0.91 (no sharp cut-off); inconclusive = no clear call, values can overlap the other calls; inactive = mostly above about 0.92. This is one part of the list.
Test: chemical genetic growth profiling, strain panel (AID 1159580);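 note: tested at 20 µM; growth read once vehicle control cultures reached saturation at 30 °C; 1 = growth at the plate median or of vehicle wells; lower values mean less growth of the strain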
Conditions: growth OD
[1] = S. cerevisiae deletion strains, locus YAL040C, strain CLN3, stronger effect = lower value
[2] = S. cerevisiae deletion strains, locus YCL061C, strain MRC1 (second series), stronger effect = lower value
[3] = S. cerevisiae deletion strains, locus YDR363W, strain ESC2, stronger effect = lower value
[4] = S. cerevisiae deletion strains, locus YER002W, strain NOP16, stronger effect = lower value
[5] = S. cerevisiae deletion strains, locus YJR075W, strain HOC1, stronger effect = lower value
[6] = S. cerevisiae deletion strains, locus YMR263W, strain SAP30, stronger effect = lower value
[7] = S. cerevisiae deletion strains, locus YMR307W, strain GAS1, stronger effect = lower value
[8] = S. cerevisiae deletion strains, locus YNL153C, strain GIM3, stronger effect = lower value
[9] = S. cerevisiae deletion strains, locus YNL175C, strain NOP13, stronger effect = lower value
[10] = S. cerevisiae deletion strains, locus YNL197C, strain WHI3, stronger effect = lower value
[11] = S. cerevisiae deletion strains, locus YNL224C, strain SQS1, stronger effect = lower value
[12] = S. cerevisiae deletion strains, locus YOR083W, strain WHI5 (second series), stronger effect = lower value
[13] = S. cerevisiae deletion strains, locus YPL241C, strain CIN2, stronger effect = lower value
[14] = S. cerevisiae deletion strains, locus YAL013W, strain DEP1, stronger effect = lower value
[15] = S. cerevisiae deletion strains, locus YBR229C, strain ROT2, stronger effect = lower value
[16] = S. cerevisiae deletion strains, locus YDL101C, strain DUN1, stronger effect = lower value
[17] = S. cerevisiae deletion strains, locus YDR150W, strain NUM1, stronger effect = lower value
[18] = S. cerevisiae deletion strains, locus YEL061C, strain CIN8, stronger effect = lower value
[19] = S. cerevisiae deletion strains, locus YGR078C, strain PAC10, stronger effect = lower value
[20] = S. cerevisiae deletion strains, locus YHR030C, strain SLT2, stronger effect = lower value
[21] = S. cerevisiae deletion strains, locus YHR087W, strain rtc3, stronger effect = lower value
[22] = S. cerevisiae deletion strains, locus YJR043C, strain POL32, stronger effect = lower value
[23] = S. cerevisiae deletion strains, locus YLR039C, strain RIC1, stronger effect = lower value
[24] = S. cerevisiae deletion strains, locus YLR058C, strain SHM2 (second series), stronger effect = lower value
[25] = S. cerevisiae deletion strains, locus YLR085C, strain ARP6, stronger effect = lower value
[26] = S. cerevisiae deletion strains, locus YLR262C, strain YPT6, stronger effect = lower value
[27] = S. cerevisiae deletion strains, locus YML094W, strain GIM5, stronger effect = lower value
[28] = S. cerevisiae deletion strains, locus YMR219W, strain ESC1, stronger effect = lower value
[29] = S. cerevisiae deletion strains, locus YNL298W, strain CLA4 (second series), stronger effect = lower value
[30] = S. cerevisiae deletion strains, locus YNL322C, strain KRE1, stronger effect = lower value
[31] = S. cerevisiae deletion strains, locus YNR030W, strain Alg12, stronger effect = lower value
[32] = S. cerevisiae deletion strains, locus YPL055C, strain LGE1, stronger effect = lower value
[33] = S. cerevisiae deletion strains, locus YPR135W, strain CTF4, stronger effect = lower value
[34] = S. cerevisiae strains, strain wild type, stronger effect = lower value

Measured: normalized growth

O=S(=O)(O)C1CCNCC1
inactive: [1] 0.981 | [2] 1 | [3] 0.943 | [4] 1 | [5] 1.01 | [6] 0.997 | [7] 0.991 | [8] 1.02 | [9] 0.995 | [10] 0.995 | [11] 0.995 | [12] 0.993 | [13] 1

CN1CCN(C=Nc2ncc(C(F)(F)F)cc2Cl)CC1
inactive: [14] 0.986 | [15] 1.02 | [16] 0.946 | [17] 0.974 | [18] 1.01 | [19] 0.984 | [20] 0.957 | [21] 1.07 | S. cerevisiae deletion strains, locus YJL187C, strain SWE1, stronger effect = lower value 1 | [22] 0.996 | [5] 0.989 | [23] 0.976 | [24] 0.996 | [25] 0.949 | [26] 0.995 | [27] 1.01 | [28] 1 | [6] 0.999 | [7] 1.01 | [8] 0.991 | [29] 0.975 | [30] 0.978 | [31] 1.02 | S. cerevisiae deletion strains, locus YOL006C, strain TOP1, stronger effect = lower value 0.988 | [32] 1.04 | [13] 0.994 | [33] 0.927 | [34] 0.991

CN(/N=C\c1ccccc1)c1ncc(C(F)(F)F)cc1Cl
inactive: [14] 0.975 | [15] 0.949 | S. cerevisiae deletion strains, locus YCL061C, strain MRC1, stronger effect = lower value 0.989 | [16] 0.96 | S. cerevisiae deletion strains, locus YDL134C, strain PPH21, stronger effect = lower value 0.988 | [17] 0.897 | [18] 0.938 | [19] 0.934 | [22] 0.99 | [5] 0.921 | [23] 0.89 | [24] 0.953 | [26] 0.88 | [27] 0.929 | [28] 0.978 | [6] 0.99 | [8] 0.984 | [29] 0.949 | [30] 0.974 | [31] 0.89 | [32] 0.901 | [13] 1.02 | [33] 0.907 | [34] 0.98
active: [20] 0.392 | [21] 0.905 | [25] 0.775

CN(C(=O)CCCOc1ccc2[nH]c(=O)ccc2c1)C1CCCCC1
inactive: [14] 1.01 | [1] 0.998 | [2] 0.998 | [17] 0.99 | [3] 1 | [4] 0.989 | [6] 0.989 | [7] 1.01 | [9] 1.01 | [10] 1.02 | [11] 0.989 | [12] 0.993 | [32] 1 | [13] 0.999
